From PubChem BioAssay AID1159580 (chemical genetic matrix, 2015)
The campaign covered roughly 5,500 compounds. About 2,000 (36%) were called active. Roughly 18% stayed inconclusive and do not appear here. Rule as the data show it: active = normalized growth mostly below about 0.91 (no sharp cut-off); inconclusive = no clear call, values can overlap the other calls; inactive = mostly above about 0.92. Some of the results follow.

Experiment: chemical genetic growth profiling, strain panel (AID 1159580);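 also: tested at 20 µM; growth read once vehicle control cultures reached saturation at 30 °C; 1 = growth at the plate median or of vehicle wells; lower values mean less growth of the strain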
Conditions: growth OD
[1] = S. cerevisiae deletion strains, locus YDL101C, strain DUN1, hits give low values
[2] = S. cerevisiae deletion strains, locus YHR030C, strain SLT2, hits give low values
[3] = S. cerevisiae deletion strains, locus YAL013W, strain DEP1, hits give low values
[4] = S. cerevisiae deletion strains, locus YBR229C, strain ROT2, hits give low values
[5] = S. cerevisiae deletion strains, locus YDR150W, strain NUM1, hits give low values
[6] = S. cerevisiae deletion strains, locus YEL061C, strain CIN8, hits give low values
[7] = S. cerevisiae deletion strains, locus YGR078C, strain PAC10, hits give low values
[8] = S. cerevisiae deletion strains, locus YHR087W, strain rtc3, hits give low values
[9] = S. cerevisiae deletion strains, locus YJR043C, strain POL32, hits give low values
[10] = S. cerevisiae deletion strains, locus YJR075W, strain HOC1, hits give low values
[11] = S. cerevisiae deletion strains, locus YLR039C, strain RIC1, hits give low values
[12] = S. cerevisiae deletion strains, locus YLR058C, strain SHM2 (second series), hits give low values
[13] = S. cerevisiae deletion strains, locus YLR085C, strain ARP6, hits give low values
[14] = S. cerevisiae deletion strains, locus YLR262C, strain YPT6, hits give low values
[15] = S. cerevisiae deletion strains, locus YML094W, strain GIM5, hits give low values
[16] = S. cerevisiae deletion strains, locus YMR219W, strain ESC1, hits give low values
[17] = S. cerevisiae deletion strains, locus YMR263W, strain SAP30, hits give low values
[18] = S. cerevisiae deletion strains, locus YMR307W, strain GAS1, hits give low values
[19] = S. cerevisiae deletion strains, locus YNL153C, strain GIM3, hits give low values
[20] = S. cerevisiae deletion strains, locus YNL298W, strain CLA4 (second series), hits give low values
[21] = S. cerevisiae deletion strains, locus YNL322C, strain KRE1, hits give low values
[22] = S. cerevisiae deletion strains, locus YNR030W, strain Alg12, hits give low values
[23] = S. cerevisiae deletion strains, locus YOL006C, strain TOP1, hits give low values
[24] = S. cerevisiae deletion strains, locus YPL055C, strain LGE1, hits give low values
[25] = S. cerevisiae deletion strains, locus YPL241C, strain CIN2, hits give low values
[26] = S. cerevisiae deletion strains, locus YPR135W, strain CTF4, hits give low values
[27] = S. cerevisiae deletion strains, locus YCL061C, strain MRC1, hits give low values
[28] = S. cerevisiae strains, strain wild type, hits give low values

Measured: normalized growth

CC(C)c1cccc(C(C)C)c1OC(=O)NC(=O)c1c(Cl)cccc1Cl
inactive: S. cerevisiae deletion strains, locus YAR019C, strain CDC15, hits give low values 0.98 | S. cerevisiae deletion strains, locus YBL105C, strain PKC1, hits give low values 0.984 | S. cerevisiae deletion strains, locus YBR135W, strain CKS1, hits give low values 0.983 | S. cerevisiae deletion strains, locus YBR136W, strain MEC1, hits give low values 0.989 | S. cerevisiae deletion strains, locus YBR160W, strain CDC28, hits give low values 0.985 | S. cerevisiae deletion strains, locus YDL017W, strain CDC7, hits give low values 0.985 | S. cerevisiae deletion strains, locus YDL028C, strain MPS1, hits give low values 0.989 | [1] 0.971 | S. cerevisiae deletion strains, locus YDL108W, strain KIN28, hits give low values 0.985 | S. cerevisiae deletion strains, locus YDL132W, strain cdc53, hits give low values 0.985 | S. cerevisiae deletion strains, locus YDL214C, strain PRR2, hits give low values 0.974 | S. cerevisiae deletion strains, locus YDR052C, strain DBF4, hits give low values 0.978 | S. cerevisiae deletion strains, locus YDR054C, strain cdc34, hits give low values 0.977 | S. cerevisiae deletion strains, locus YDR226W, strain ADK1, hits give low values 0.975 | S. cerevisiae deletion strains, locus YDR477W, strain SNF1, hits give low values 0.982 | S. cerevisiae deletion strains, locus YER123W, strain YCK3, hits give low values 0.942 | S. cerevisiae deletion strains, locus YER133W, strain GLC7, hits give low values 0.983 | S. cerevisiae deletion strains, locus YFL009W, strain cdc4, hits give low values 0.99 | S. cerevisiae deletion strains, locus YFL029C, strain CAK1, hits give low values 0.979 | S. cerevisiae deletion strains, locus YFR003C, strain YPI1, hits give low values 0.982 | S. cerevisiae deletion strains, locus YFR019W, strain FAB1, hits give low values 0.969 | S. cerevisiae deletion strains, locus YFR028C, strain CDC14, hits give low values 0.988 | S. cerevisiae deletion strains, locus YGR040W, strain KSS1, hits give low values 0.979 | S. cerevisiae deletion strains, locus YGR052W, strain FMP48, hits give low values 1.01 | S. cerevisiae deletion strains, locus YGR092W, strain DBF2, hits give low values 0.992 | [2] 0.966 | S. cerevisiae deletion strains, locus YHR079C, strain IRE1, hits give low values 0.911 | S. cerevisiae deletion strains, locus YHR082C, strain KSP1, hits give low values 1.04 | S. cerevisiae deletion strains, locus YHR205W, strain SCH9, hits give low values 0.945 | S. cerevisiae deletion strains, locus YIL147C, strain SLN1, hits give low values 0.988 | S. cerevisiae deletion strains, locus YJL095W, strain BCK1, hits give low values 0.956 | S. cerevisiae deletion strains, locus YJL128C, strain PBS2, hits give low values 0.928 | S. cerevisiae deletion strains, locus YJL157C, strain FAR1, hits give low values 0.957 | S. cerevisiae deletion strains, locus YJR016C, strain ILV3, hits give low values 0.985 | S. cerevisiae deletion strains, locus YJR066W, strain TOR1 (second series), hits give low values 0.945 | S. cerevisiae deletion strains, locus YJR066W, strain TOR1, hits give low values 1.03 | S. cerevisiae deletion strains, locus YKL048C, strain ELM1, hits give low values 0.986 | S. cerevisiae deletion strains, locus YKL067W, strain YNK1, hits give low values 0.966 | S. cerevisiae deletion strains, locus YKL101W, strain HSL1, hits give low values 0.956 | S. cerevisiae deletion strains, locus YKL193C, strain SDS22, hits give low values 0.99 | S. cerevisiae deletion strains, locus YKL203C, strain TOR2, hits give low values 1.01 | S. cerevisiae deletion strains, locus YLR113W, strain HOG1, hits give low values 0.866 | S. cerevisiae deletion strains, locus YLR133W, strain CKI1, hits give low values 0.96 | S. cerevisiae deletion strains, locus YLR403W, strain SFP1, hits give low values 0.962 | S. cerevisiae deletion strains, locus YML070W, strain DAK1, hits give low values 0.972 | S. cerevisiae deletion strains, locus YMR001C, strain CDC5, hits give low values 0.986 | S. cerevisiae deletion strains, locus YMR205C, strain PFK2 (second series), hits give low values 0.98 | S. cerevisiae deletion strains, locus YMR277W, strain FCP1, hits give low values 0.986 | S. cerevisiae deletion strains, locus YNL006W, strain LST8, hits give low values 0.982 | S. cerevisiae deletion strains, locus YNL020C, strain ARK1, hits give low values 0.957 | S. cerevisiae deletion strains, locus YNL161W, strain CBK1, hits give low values 0.976 | S. cerevisiae deletion strains, locus YNL183C, strain NPR1, hits give low values 0.979 | S. cerevisiae deletion strains, locus YNL207W, strain RIO2, hits give low values 0.98 | S. cerevisiae deletion strains, locus YNL222W, strain SSU72, hits give low values 0.987 | S. cerevisiae deletion strains, locus YNL307C, strain MCK1 (second series), hits give low values 0.958 | S. cerevisiae deletion strains, locus YOL078W, strain AVO1, hits give low values 0.985 | S. cerevisiae deletion strains, locus YOL136C, strain PFK27, hits give low values 0.945 | S. cerevisiae deletion strains, locus YOR061W, strain CKA2, hits give low values 0.972 | S. cerevisiae deletion strains, locus YOR119C, strain RIO1, hits give low values 1.04 | S. cerevisiae deletion strains, locus YOR231W, strain MKK1, hits give low values 0.945 | S. cerevisiae deletion strains, locus YOR329C, strain SCD5, hits give low values 0.971 | S. cerevisiae deletion strains, locus YPL031C, strain PHO85, hits give low values 0.954 | S. cerevisiae deletion strains, locus YPL153C, strain RAD53, hits give low values 0.984 | S. cerevisiae deletion strains, locus YPL204W, strain HRR25, hits give low values 0.943 | S. cerevisiae deletion strains, locus YPL209C, strain IPL1, hits give low values 0.991 | S. cerevisiae deletion strains, locus YPL256C, strain CLN2, hits give low values 0.919 | S. cerevisiae deletion strains, locus YPR025C, strain CCL1, hits give low values 0.982 | S. cerevisiae deletion strains, locus YPR106W, strain ISR1, hits give low values 0.978 | S. cerevisiae deletion strains, locus YPR111W, strain DBF20, hits give low values 0.96 | S. cerevisiae deletion strains, strain NNK1, hits give low values 0.962 | S. cerevisiae deletion strains, strain TSCII, hits give low values 0.978

COC(=O)C(Cc1c[nH]c2ccccc12)NC(=O)c1c(Cl)cccc1Cl (stereo unspecified)
inactive: [3] 1 | [4] 0.992 | [1] 0.993 | [5] 0.993 | [6] 1.01 | [7] 0.994 | [2] 0.97 | [8] 0.985 | [9] 1 | [10] 0.994 | [11] 0.996 | [12] 1.01 | [13] 0.981 | [14] 1 | [15] 1 | [16] 1 | [17] 0.994 | [18] 0.915 | [19] 0.993 | [20] 1 | [21] 0.99 | [22] 0.999 | [23] 0.937 | [24] 0.988 | [25] 0.999 | [26] 0.963

Cc1cc(S(=O)(=O)NC(Cc2ccc([N+](=O)[O-])cc2)C(=O)O)c(Cl)cc1Cl (stereo unspecified)
inactive: [3] 1.01 | [4] 0.996 | [27] 1 | [1] 0.997 | [5] 0.927 | [6] 1.01 | [7] 1 | S. cerevisiae deletion strains, locus YGR229C, strain SMI1, hits give low values 1.01 | [2] 1.07 | [8] 1 | [9] 0.998 | [10] 1 | [11] 1.01 | [12] 1 | [13] 1.02 | [14] 1 | [15] 1.02 | [16] 0.995 | [17] 1 | S. cerevisiae deletion strains, locus YNL128W, strain TEP1, hits give low values 1 | [19] 0.995 | [20] 1.01 | [21] 1 | [22] 1.01 | [24] 1.04 | [25] 1.02 | [26] 0.988 | [28] 1.01

O=[N+]([O-])c1ccc(NCCCCCO)nc1
inactive: [3] 0.988 | [4] 0.98 | [27] 0.977 | [1] 0.966 | S. cerevisiae deletion strains, locus YDL134C, strain PPH21, hits give low values 0.998 | [5] 0.975 | [6] 1.03 | [7] 0.987 | [2] 0.974 | [8] 1.05 | S. cerevisiae deletion strains, locus YJL187C, strain SWE1, hits give low values 1 | [9] 0.981 | [10] 1.02 | S. cerevisiae deletion strains, locus YKL190W, strain CNB1, hits give low values 1.01 | [11] 0.936 | [12] 0.993 | [13] 0.993 | [14] 1.01 | [15] 1.04 | [16] 1.01 | [17] 0.999 | [18] 1.07 | [19] 0.986 | [20] 0.967 | [21] 0.992 | [22] 0.99 | [23] 0.955 | [24] 1.04 | [25] 0.974 | [26] 0.958 | [28] 0.996
